# In the supplement of paper PMC10338343:
# ± gives the standard deviation.
# System: MILI (PIWIL2) piRISC loaded with piRNA #1 (26 nt)
# Experiment: pre-steady-state target cleavage rate (min^-1); guide: piRNA #1 5'p-UGAGGUAGUAGGUUGUAUAGUAUCCA; MIWI and MILI are mouse PIWI proteins and EfPiwi is from a freshwater sponge; tags in brackets are library labels; higher = faster piRNA-guided slicing of the target
# Settings: auxiliary factor: 500 nM mouse GTSF1
# Procedure, shortened: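 A burst-and-steady-state fit was used to obtain the pre-steady-state cleavage rate. The input data were sequencing reads of uncleaved targets, normalised to depth and to weakly complementary targets, from a […] transcribed, DNA-blocked target RNA library mixed with 1 nM active affinity-purified piRISC holding one synthetic guide, with or without 500 nM GTSF1 partner protein, in HEPES–potassium acetate buffer at 33 °C for 0–8 or 0–960 min. Three trials were pooled and k3 was capped at 0.0001 min^-1.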
# 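Note: 1 nM active piRISC with 0.1 nM target library at 33 °C single turnover.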
row,Sequence,pre-steady-state target cleavage rate
1,GGAGACCAUACUAUACAAGCAACUACCUCA,0.00864 ± 0.003
2,GGAGACCUUACUAAACAACCUACAACCUCA,0.178 ± 0.025
3,GGAGACCUAACUAUAGAAGCUACUACCUCA,0.156 ± 0.029
4,GGAGACCUAUCAAUACAACCUAGUACCUCA,0.00718 ± 0.0036
5,GGAGAGGAUUCUAUACAACCUACUUCCUCA,0.00504 ± 0.0027
6,GGAGACCUAUGUAUACAACCUACUCCCUCA,0.0316 ± 0.0063
7,GGAGUGGAUACUAUACAACCUACGACCUCA,0.0834 ± 0.0092
8,GGAGACCUUACUAUACAACUACUACCUCA,0.0157 ± 0.0032
9,GGAGACGAUUCUUUACAACCUACUACCUCA,0.152 ± 0.011
10,GGAGACCUAUGUAACAACCUACUACCUCA,0.0402 ± 0.0057
11,GGAGACCUAACAAUACAACCUACUACCACA,0.0755 ± 0.019
12,GGAGACCUAUCUAUACAACCUACUUCCUCA,0.0646 ± 0.012
13,GGAGUGGAACUAUACAACCUACUACCUCA,0.159 ± 0.011
14,GGAGACCUUACUAACAACCUACUACCUCA,0.0824 ± 0.016
15,GGAGACCUAUCUAUAGAACCUACUUCCUCA,0.00536 ± 0.0024
16,GGAGUGGAUACUAUACAACCUACUAACCUCA,0.133 ± 0.014
17,GGAGACCUAUGUAUACAACCGUACUACCUCA,0.00758 ± 0.0041
18,GGAGACCUUACUAUUGUACCUACUACCUCA,0.0232 ± 0.0049
19,GGAGACCUAUGAAUACAACCUAUCUACCUCA,0.00974 ± 0.0026
20,GGAGACCUAUGAAUACAACCUACUACCACA,0.00626 ± 0.0028

row,Sequence,pre-steady-state target cleavage rate
1,GGAGACCUUACUAUUCAACCUACUAGCUCA,0.0771 ± 0.014
2,GGAGACCUAUGAUUACAUCCUUCUACCUCA,0.00314 ± 0.0026
3,GGAGACCUAUGAUAUGUUGCUUCUACCUGA,< 0.0001
4,GGAGACCUAUGUAAACAACCUACUAGCUCA,0.00495 ± 0.0023
5,GGAGACCUAACUAUACAAGCAACUACCUCA,0.00654 ± 0.0041
6,GGAGACCUUCUAUACAACCUACUACCUCA,0.0879 ± 0.016
7,GGAGACCUAUGAUUACAACCUCACUACCUCA,0.00291 ± 0.0027
8,GGAGACCUAACUAUAGAACCUACUAGCUCA,0.00426 ± 0.0041
9,GGAGACCUUACAAUACAACCAACUACCUCA,0.00567 ± 0.0032
10,GGAGACCUAUGAUAUGUUCCUACUUCCUCA,< 0.0001
11,GGAGACCUUACUUUACAACCUACAACCUCA,0.0873 ± 0.013
12,GGAGACGAUAUUAUACAACCUACUACCUCA,0.214 ± 0.013
13,GGAGACCUAUGUAUACAACCUACUACCGUCA,0.0528 ± 0.0094
14,GGAGACCUAUGUAUACAACCUACUAGCACA,0.00507 ± 0.0028
15,GGAGACCUAACUAUACUUGCUACUACCUCA,0.0149 ± 0.0044
16,GGAGACCUAUGUUUACAACCUUCUACCUCA,0.00358 ± 0.0029
17,GGAGUGGAUAGUAUAGAACCUACUACCUCA,0.146 ± 0.013
18,GGAGUGGAUACAAAACAACCUACUACCUCA,0.12 ± 0.0086
19,GGAGACCUAUGAAUACAACCUACUGCCUCA,0.0052 ± 0.0029
20,GGAGACCUAUGUAUAGAUCCUACUACCUCA,0.0611 ± 0.0081
